Measurements from PubChem BioAssay.
Calls of active or inactive are those of the source. Unless noted, the rule behind the calls is not given here.

Experiments:
[1] = anti-His antibody binders, primary screen, artefact control for SMM control protein annotation, biochemical, small-molecule microarray, 635 nm fluorescence (AID 1128); conditions: anti-His Alexa647 antibody binding, higher = more signal;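 note: score merges feature fluorescence with signal-to-noise for each printed compound spot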
[2] = test system: Human papillomavirus type 1a E7 protein (residues 1-88); test: HPV1a E7 small-molecule binders, primary screen, biochemical, small-molecule microarray, residues 1-88, 635 nm (AID 1129); conditions: small-molecule microarray binding, fluorescence 635 nm; higher = more signal
[3] = biological target: Focal adhesion kinase 1 (Homo sapiens) (UniProt Q05397); test: small-molecule microarray binders of FAK, primary screen, biochemical, 635/667 nm fluorescence, BSA, DTT (AID 1130); conditions: PTK2 binding, 635 nm fluorescence, higher = more signal;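 note: composite of spot emission at 667 nm and signal to noise over triplicate slides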
Sequence of Focal adhesion kinase 1 (Homo sapiens) (Q05397 whole entry, looked up): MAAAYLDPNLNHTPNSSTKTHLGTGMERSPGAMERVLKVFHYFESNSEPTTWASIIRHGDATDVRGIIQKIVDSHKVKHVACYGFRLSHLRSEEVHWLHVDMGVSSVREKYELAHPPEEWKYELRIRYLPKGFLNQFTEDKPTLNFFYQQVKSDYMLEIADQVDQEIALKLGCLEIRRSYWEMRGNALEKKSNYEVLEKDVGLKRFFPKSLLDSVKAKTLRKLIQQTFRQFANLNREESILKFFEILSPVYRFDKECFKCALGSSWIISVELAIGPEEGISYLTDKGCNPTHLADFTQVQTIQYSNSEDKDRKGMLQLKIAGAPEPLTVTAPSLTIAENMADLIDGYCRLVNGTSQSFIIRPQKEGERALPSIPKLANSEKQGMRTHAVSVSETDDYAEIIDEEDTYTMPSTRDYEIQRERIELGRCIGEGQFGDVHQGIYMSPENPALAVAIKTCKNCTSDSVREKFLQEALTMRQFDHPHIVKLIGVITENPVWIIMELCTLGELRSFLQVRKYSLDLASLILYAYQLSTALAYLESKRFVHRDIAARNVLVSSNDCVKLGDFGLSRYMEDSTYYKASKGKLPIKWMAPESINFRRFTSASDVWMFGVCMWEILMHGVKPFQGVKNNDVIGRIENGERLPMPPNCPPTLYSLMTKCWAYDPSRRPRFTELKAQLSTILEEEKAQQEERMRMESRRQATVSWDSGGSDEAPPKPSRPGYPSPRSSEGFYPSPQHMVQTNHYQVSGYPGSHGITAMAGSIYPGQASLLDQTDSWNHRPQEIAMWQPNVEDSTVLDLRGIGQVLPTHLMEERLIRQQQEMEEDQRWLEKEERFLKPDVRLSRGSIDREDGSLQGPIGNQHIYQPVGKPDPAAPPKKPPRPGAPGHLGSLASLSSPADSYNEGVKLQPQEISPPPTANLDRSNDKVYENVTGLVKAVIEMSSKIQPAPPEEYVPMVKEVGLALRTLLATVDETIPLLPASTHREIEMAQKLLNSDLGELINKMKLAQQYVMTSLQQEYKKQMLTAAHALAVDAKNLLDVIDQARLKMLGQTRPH

[4] = test system: Fibrinogen (Alexa647-labelled); test: fibrinogen binders on compound microarrays, profiling panel, artefact control for SMM control-protein annotation, biochemical, small-molecule microarray, 635/667 nm fluorescence (AID 1131); conditions: fibrinogen-A647 binding fluorescence, higher = more signal;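 note: z-score merges 667 nm fluorescence with per-spot signal-to-noise over triplicate slides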
[5] = biological target: Follistatin (Homo sapiens) (UniProt P19883); test: follistatin binders on small-molecule microarrays, primary screen, biochemical, small-molecule microarray, 635/667 nm fluorescence (AID 1132); conditions: FST binding, 635 nm fluorescence, higher = more signal
Sequence of Follistatin (Homo sapiens) (P19883 whole entry, looked up): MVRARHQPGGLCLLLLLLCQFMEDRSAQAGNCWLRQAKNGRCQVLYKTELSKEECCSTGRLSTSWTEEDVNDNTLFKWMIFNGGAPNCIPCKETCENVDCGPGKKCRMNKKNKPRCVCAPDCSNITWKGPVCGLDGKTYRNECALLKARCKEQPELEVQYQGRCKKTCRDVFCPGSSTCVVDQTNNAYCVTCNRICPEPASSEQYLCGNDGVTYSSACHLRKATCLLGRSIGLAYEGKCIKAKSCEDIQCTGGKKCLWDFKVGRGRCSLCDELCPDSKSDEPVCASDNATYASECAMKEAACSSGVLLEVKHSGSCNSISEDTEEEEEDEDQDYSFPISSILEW

[6] = biological target: Fibroblast growth factor 2 (Homo sapiens) (UniProt P09038); test: FGF2 binders on small-molecule microarrays, primary screen, biochemical, small-molecule microarray, 635/667 nm fluorescence (AID 1133); conditions: small-molecule microarray binding, FGF2, fluorescence 635/667; higher = more signal
Sequence of Fibroblast growth factor 2 (Homo sapiens) (P09038 whole entry, looked up): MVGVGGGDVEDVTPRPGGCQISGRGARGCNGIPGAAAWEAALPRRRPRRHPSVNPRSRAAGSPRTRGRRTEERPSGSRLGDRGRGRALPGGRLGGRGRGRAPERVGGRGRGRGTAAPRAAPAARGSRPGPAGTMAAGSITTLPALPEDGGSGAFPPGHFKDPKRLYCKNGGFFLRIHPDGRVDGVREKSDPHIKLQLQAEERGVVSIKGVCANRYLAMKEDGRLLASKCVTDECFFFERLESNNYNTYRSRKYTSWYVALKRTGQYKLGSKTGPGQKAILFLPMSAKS

[7] = mitochondrial membrane potential change in A549 cells, profiling panel, cell-based, JC-1 fluorescence, basal, 24 h, 100 nL (AID 1138); conditions: higher = more signal;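 note: A549 lung adenocarcinoma cells under basal conditions with no added stimulus; test concentration not given here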
Lefty1 = Lefty1 binders on small-molecule microarrays, primary screen, biochemical, small-molecule microarray, 635/667 nm fluorescence (AID 1139); conditions: small-molecule microarray binding, fluorescence 635/667; higher = more signal
[8] = test system: wheat germ agglutinin (Triticum aestivum), Alexa647-labelled; test: wheat germ agglutinin binders on compound microarrays, profiling panel, artefact control for SMM control-protein annotation, biochemical, small-molecule microarray, 635/667 nm fluorescence (AID 1140); conditions: WGA-A647 binding, 635 nm fluorescence, higher = more signal;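 note: score merges 667 nm feature emission with signal to noise over triplicate slides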
[9] = biological target: Luciferin 4-monooxygenase (Photinus pyralis) (UniProt P08659); test: firefly luciferase enzyme inhibitors, primary screen, biochemical, luminescence, purified enzyme, 2006 set (AID 1141); conditions: SteadyGlo luminescence, 30 min, higher = more signal, called active from +8 up or from −8 down;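 note: cell-free assay with purified firefly luciferase at 100 ng per well in PBS; test concentration not given here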
Sequence of Luciferin 4-monooxygenase (Photinus pyralis) (P08659 whole entry, looked up): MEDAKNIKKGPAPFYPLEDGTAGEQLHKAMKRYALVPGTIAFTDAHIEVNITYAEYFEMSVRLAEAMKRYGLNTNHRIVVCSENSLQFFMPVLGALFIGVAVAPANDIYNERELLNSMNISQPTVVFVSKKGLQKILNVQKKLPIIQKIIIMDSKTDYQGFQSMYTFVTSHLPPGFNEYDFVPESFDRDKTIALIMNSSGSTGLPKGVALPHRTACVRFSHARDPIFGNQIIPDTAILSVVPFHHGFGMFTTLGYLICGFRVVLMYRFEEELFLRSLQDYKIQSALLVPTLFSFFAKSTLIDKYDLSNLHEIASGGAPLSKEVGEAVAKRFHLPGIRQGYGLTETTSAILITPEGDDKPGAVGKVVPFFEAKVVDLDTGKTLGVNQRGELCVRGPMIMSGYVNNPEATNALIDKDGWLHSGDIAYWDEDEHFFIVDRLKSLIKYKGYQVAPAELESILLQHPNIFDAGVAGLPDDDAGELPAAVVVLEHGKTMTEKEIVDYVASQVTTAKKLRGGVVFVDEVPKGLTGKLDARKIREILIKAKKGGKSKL

[10] = test system: Wnt5a (protein binding on small-molecule microarray); test: Wnt5a binders on small-molecule microarray, primary screen, biophysical, 635/667 nm fluorescence (AID 1142); conditions: 635 nm fluorescence, higher = more signal;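 note: fluorescence read at 667 nm with signal to noise per printed feature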
[11] = cell viability in Huh7 cells, primary screen, cytotoxicity control for HCV replication inhibitor project, CellTiter-Glo luminescence, basal, 48 h (AID 1143); conditions: Huh7 HCV replicon, higher = more signal, called active from +8 up or from −8 down;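 note: Huh7 hepatoma cells carrying a hepatitis C replication reporter with no stimulus; test concentration not given here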
[12] = P. aeruginosa biofilm formation inhibitors, primary screen, PAO1 strain, BacTiter-Glo luminescence, LB-PBS (AID 1144); conditions: 12 h, higher = more signal
[13] = CREB reporter modulators without forskolin, primary screen, cell-based, PC12, CRE-LacZ reporter, unstimulated (AID 1145); conditions: no forskolin, luminescence, 4.5 h, higher = more signal, called active from +8 up or from −8 down
[14] = CREB reporter modulators under forskolin, primary screen, cell-based, PC12, CRE-LacZ reporter, forskolin-stimulated (AID 1146); conditions: luminescence, 4.5 h, higher = more signal, called active from +8 up or from −8 down;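 note: PC12 cells with 6xCRE LacZ reporter stimulated by forskolin 10 µM; beta-galactosidase reporter signal reflecting CREB driven transcription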
[15] = biological target: Streptavidin (Streptomyces avidinii) (UniProt P22629); test: streptavidin binders on small-molecule microarray, primary screen, artefact control for SMM compound annotation, biophysical, 635/667 nm fluorescence (AID 1147); conditions: streptavidin binding, higher = more signal;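 note: signal reflects streptavidin binding to arrayed compounds as a control protein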
Sequence of Streptavidin (Streptomyces avidinii) (P22629 whole entry, looked up): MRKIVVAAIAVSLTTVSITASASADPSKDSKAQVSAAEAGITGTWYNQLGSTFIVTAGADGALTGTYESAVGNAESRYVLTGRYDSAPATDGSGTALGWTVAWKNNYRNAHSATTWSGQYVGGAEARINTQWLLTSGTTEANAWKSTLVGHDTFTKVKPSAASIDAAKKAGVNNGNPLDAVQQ

[16] = small-molecule binders of probe aInhba, primary screen, biochemical, small-molecule microarray, 635/667 nm fluorescence (AID 1148); conditions: higher = more signal;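 note: score merges 667nm spot fluorescence with signal-to-noise for antibody binding to printed compounds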
Torsin-1A (Homo sapiens) [17] = biological target: Torsin-1A (Homo sapiens) (UniProt O14656); test: torsin A binders from cell lysate, primary screen, small-molecule microarray, wild-type, 635/667 nm (AID 1149); conditions: COS7 hTOR1A-WT lysate, 635 nm fluorescence, higher = more signal
Sequence of Torsin-1A (Homo sapiens) (O14656 whole entry, looked up): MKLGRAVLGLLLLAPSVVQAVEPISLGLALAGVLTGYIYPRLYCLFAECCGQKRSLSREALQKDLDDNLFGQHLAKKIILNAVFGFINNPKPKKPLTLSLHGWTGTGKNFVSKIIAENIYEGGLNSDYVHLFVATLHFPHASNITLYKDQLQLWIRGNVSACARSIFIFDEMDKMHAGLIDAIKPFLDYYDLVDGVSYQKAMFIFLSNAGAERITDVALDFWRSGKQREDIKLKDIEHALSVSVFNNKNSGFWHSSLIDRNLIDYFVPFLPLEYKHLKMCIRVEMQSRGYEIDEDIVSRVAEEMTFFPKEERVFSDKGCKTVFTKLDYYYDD

Torsin-1A (Homo sapiens) [18] = biological target: Torsin-1A (Homo sapiens) (UniProt O14656); test: small-molecule binders of mutant TOR1A in lysate, primary screen, cell lysate, small-molecule microarray, COS7 lysate, 635/667 nm fluorescence (AID 1150); conditions: COS7 hTOR1A mutant lysate, 635 nm fluorescence, higher = more signal;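 note: score pools 667 nm emission and signal to noise measuring lysate protein binding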
[19] = test system: Sonic hedgehog protein (Shh); test: small-molecule binders of Shh protein, primary screen, biochemical, small-molecule microarray, 635/667 nm fluorescence (AID 1151); conditions: small-molecule microarray binding, 635 nm fluorescence; higher = more signal;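 note: Shh protein binding to compounds spotted on small-molecule microarray slides; score combines spot fluorescence intensity with signal-to-noise across triplicate slides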

| SMILES | composite z-score [1] | composite z-score [2] | composite z-score [3] | composite z-score [4] | composite z-score [5] | composite z-score [6] | z-score [7] | composite z-score (Lefty1) | composite z-score [8] | z-score [9] | composite z-score [10] | z-score [11] | z-score [12] | z-score [13] | z-score [14] | composite z-score [15] | composite z-score [16] | composite z-score (Torsin-1A (Homo sapiens) [17]) | composite z-score (Torsin-1A (Homo sapiens) [18]) | composite z-score [19] |
| --- | --- | --- | --- | --- | --- | --- | --- | --- | --- | --- | --- | --- | --- | --- | --- | --- | --- | --- | --- | --- |
| O=C(NCCN1CCOCC1)[C@@H]1c2ccccc2C(=O)N(Cc2ccccc2)[C@H]1c1ccc(CO)cc1 | -0.87 | -0.611 | -0.668 | 0.143 | 0.321 | -0.447 | 0.829 | -0.665 | -0.3 | 1.36 (inactive) | -0.817 | -1.62 (inactive) | -0.996 (inactive) | 0.145 (inactive) | -0.674 (inactive) | 1.49 | -0.0719 | -1.46 | -0.21 | -1.67 |
| CN(C)C(=O)[C@@]1(Cc2ccccc2N=[N+]=[N-])N=C(c2ccc(OCCCO)cc2)O[C@H]1c1ccccc1 | 1.78 | 1.25 | 0.235 | 0.992 | 1.15 | 1.37 | -0.238 | -0.442 | 1.22 | -2.17 (inactive) | 0.797 | -4.41 (inactive) | -1.63 (inactive) | 0.872 (inactive) | 0.361 (inactive) | 1.84 | 0.841 | 0.106 | 0.401 | -0.361 |
| COCCOC(=O)N1C(=O)[C@@]2(c3cc(C#CCC(C(=O)OC)C(=O)OC)ccc31)[C@H](C(=O)NC[C@H](O)c1ccccc1)[C@H]1C(=O)O[C@H](c3ccccc3)[C@H](c3ccccc3)N1[C@@H]2c1ccc(O)cc1 | 2.58 | 1.17 | 0.983 | -0.6 | 0.22 | 0.501 | -0.464 | 0.464 | 1.02 | -0.296 (inactive) | 0.247 | -1.1 (inactive) | -0.766 (inactive) | -0.191 (inactive) | -0.221 (inactive) | -0.003 | -0.0509 | -0.431 | 0.413 | 0.863 |
| C=C(/C(=C/C[C@@H](OC(=O)c1ccncc1)c1cccc(OCCO)c1)c1cnc2ccccc2c1)C(C)C | 0.787 | 1.09 | 0.329 | 0.807 | 1.42 | 2.01 | 1.02 | 1.2 | 1.29 | -1.47 (inactive) | 0.782 | -2.31 (inactive) | -0.454 (inactive) | 1.69 (inactive) | 0.628 (inactive) | 1.62 | 0.0422 | 0.199 | 0.128 | 2 |
| COCCOC(=O)N1C(=O)[C@@]2(c3ccccc31)[C@H](c1ccccc1OCCO)N1[C@H](c3ccccc3)[C@H](c3ccccc3)OC(=O)[C@H]1[C@@H]2C(=O)N1CCCCCCC1 | 0.703 | 1.32 | 3.01 | 0.995 | 1.53 | 1.55 | -0.0428 | 1.71 | 1.63 | -0.507 (inactive) | 1.82 | -3.1 (inactive) | -0.41 (inactive) | -0.744 (inactive) | 4.93 (inactive) | 3.64 | 2.24 | 2.69 | 2.39 | 1.77 |
